ST2 inh: IL1RL1 inhibition; Q01638; AlphaLISA ST2-Fc/biotin-IL-33 interaction, 1 h; inhibition, % for hits at 17 µM; hit rate 2.3% among 78,000; AID 1259354; in the data active = inhibition above about 30%
Target sequence (Q01638 whole entry, looked up): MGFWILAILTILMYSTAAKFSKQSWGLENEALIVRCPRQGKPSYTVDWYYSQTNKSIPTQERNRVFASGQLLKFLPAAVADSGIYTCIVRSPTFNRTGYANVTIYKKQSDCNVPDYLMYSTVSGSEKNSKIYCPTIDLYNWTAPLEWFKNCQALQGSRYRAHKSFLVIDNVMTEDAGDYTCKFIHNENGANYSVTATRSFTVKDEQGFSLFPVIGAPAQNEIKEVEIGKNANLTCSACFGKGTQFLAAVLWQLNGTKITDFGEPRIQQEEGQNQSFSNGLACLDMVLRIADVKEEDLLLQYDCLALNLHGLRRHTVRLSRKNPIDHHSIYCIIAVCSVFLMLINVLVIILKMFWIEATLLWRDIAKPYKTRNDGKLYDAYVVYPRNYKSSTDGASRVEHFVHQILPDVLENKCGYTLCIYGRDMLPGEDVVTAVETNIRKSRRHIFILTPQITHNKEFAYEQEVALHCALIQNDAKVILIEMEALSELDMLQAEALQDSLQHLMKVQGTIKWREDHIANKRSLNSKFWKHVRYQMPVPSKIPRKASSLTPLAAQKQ
The depositor's hits bear a star; i = inactive; ! = not confirmed by another sample. Many of the other results were omitted from the sample, so hits are more common in it than they were.

SMILES | ST2 inh
CC1SC2(CCCCC2)N(c2ccc(Cl)cc2)C1=O (centres undefined) | i
COc1ccc2cc(C(=O)NC(C)=O)c(=Nc3cccc(F)c3)oc2c1 | i
COc1ccc(/C=C2\C(=O)N(c3ccccc3)N=C2C)cc1[N+](=O)[O-] | i
O=C(Nc1ccccc1[N+](=O)[O-])c1ccc(S(=O)(=O)N2CCCCC2)cc1 | 35%*
CCOC(=O)c1c(NC(=O)C(C)S(=O)(=O)c2cn(C)c3ccccc23)sc2c1CCC2 (centres undefined) | i
CN1[C@@H](c2ccccc2)[C@@H](C(=O)NCCn2ccnc2)C[C@@]1(C)C(=O)O | i
O=c1[nH]c2ccccc2n1C1=CCN(c2nccc(N3CCC(O)C3)n2)CC1 (centres undefined) | i
C(=C\c1cnc2n[nH]nc2c1)/c1ccccc1 | i
CCN(CC)CCCNc1c2c(c(C#N)c3nc4ccccc4n13)CCC2 | 42%*
COc1ccc(OC)c(-c2cc(C(=O)Nc3sc4c(c3C#N)CCC4)no2)c1 | i
Cc1c(NC(=O)CSc2nc3ccccc3c(=O)n2C)c(=O)n(-c2ccccc2)n1C | i
O=C(O)CN1C(=O)S/C(=C\c2ccco2)C1=O | 74%*
O=[N+]([O-])c1ccc2nc(CSc3nc4ccccc4o3)[nH]c2c1 | i
Cc1ccccc1-c1nc2cc(N=Cc3cc([N+](=O)[O-])c(O)c([N+](=O)[O-])c3O)ccc2o1 | i
CNC(=O)C1CCC(Cn2c(=O)c3sccc3n(CC(=O)Nc3ccccc3C)c2=O)CC1 (centres undefined) | i
Cc1ccccc1NC1=CC(=NS(=O)(=O)c2ccc(F)cc2)c2ccccc2C1=O | 77%*
O=C(CC1CCCCC1)Nc1cccnc1 | i
NC(CO)C(O)c1ccc([N+](=O)[O-])cc1 (centres undefined) | i
O=c1c(Oc2ccc(F)cc2)coc2c(O)c(O)ccc12 | 41%*
N#Cc1cccc(CN2C[C@@H]3C[C@H](C2)c2ccc(-c4cccc(C(F)(F)F)c4)c(=O)n2C3)c1 | i
CCOc1cc(/C=C2\NC(=O)N(Cc3ccc(Cl)cc3)C2=O)cc(Cl)c1OCC(=O)O | i
COc1cc(OC)cc(N2C(=O)CC(Sc3ncn[nH]3)C2=O)c1 (centres undefined) | i
C[C@@H]1C(=O)O[C@H]2[C@H]1CC[C@@]1(C)Cc3sc(Nc4ccc(C(=O)O)cc4)nc3[C@@H](C)[C@H]21 | 85%*
O=C(Nc1ccccc1Br)c1ccc(Cl)c(Cl)c1 | i
N#C/C(=C\c1ccccc1)c1nc(-c2ccccc2)cs1 | 65%*
SMILES | ST2 inh
CCc1nc2cccnc2n1CCN1CCNCC1 | i
Cc1nc2c(c(=O)[nH]1)CCN(C(=O)c1cc(-n3cccn3)ccc1Cl)C2 | i
CC(=O)c1ccc(NC(=O)O[C@@H]2CO[C@H]3[C@@H]2OC[C@@H]3NC(=S)Nc2cccc(C#N)c2)cc1 | i
Cc1cccc2oc(-c3ccc(N=Cc4cccc([N+](=O)[O-])c4O)cc3)nc12 | i
O=C(Nc1ccc(O)cc1)C1CC=CCC1 (centres undefined) | 34%*
COc1ccc(S(=O)(=O)Nc2cccc(C(C)=O)c2)cc1 | i
CCCOc1ccc2oc(=O)c3c(c2c1)CCCN3C(=O)CN1CCCCC1CC (centres undefined) | i
O=C(O)[C@@H]1CCCN1C(=O)c1ccc(CSc2ncccn2)o1 | i
CN(C)CCCNCCCNC(=O)c1cccnc1 | i
Cc1ccc(Nc2cc(C)nc(Nc3ccc(NC(=O)CC4CCCC4)cc3)n2)cc1 | 31%*
O=C(CC[C@@H]1CNC(=O)[C@@H]2C[C@H](NC(=S)NCc3ccco3)CN12)NCc1ccccc1 | i
CC(=O)Nc1cccc(-c2ccc(Cn3ccnc3)cc2)c1 | i
CC(NC(=O)CN1C(=O)/C(=C\c2cccc(Cl)c2)Sc2ccccc21)c1ccccc1 (centres undefined) | i
Cc1ccc(-c2n[nH]c(=O)c3ccccc23)cc1C | i
N#C/C(=C\c1ccc(-c2ccc3c(c2)C(=O)NC3=O)o1)c1nc2ncc(Br)cc2[nH]1 | 33%*
CCCCc1ncc(CN2CCN(Cc3ccc(OCC)cc3)C(CCO)C2)[nH]1 (centres undefined) | i
COc1cccc(N2CCN(C(=O)CN3CCCN(C)CC3)C(C)C2=O)c1 (centres undefined) | i
CCOc1ccc(-c2nc3s/c(=C\c4ccc(F)cc4)c(=O)n3n2)cc1 | i
CC1CCCC(NC(=O)C2c3ccccc3C(=O)N2Cc2ccccc2Cl)C1C (centres undefined) | i
COCC(=O)N1CCN(C(=O)NC(C)C)C[C@@H]1C(=O)N[C@@H](CC1CCCCC1)C(N)=O | i
CCOC(=O)C(C)(C)Sc1nc2c(c(=O)n1-c1ccc(OCC)cc1)SCC2 | 43%*
O=C(Cn1nc(-c2ccccc2)ccc1=O)NCCN1CCC(Cc2ccccc2)CC1 | i
COc1ccc2nc(Cl)c(Cl)nc2c1 | i
Cc1nn(C)c(C)c1-c1ccnc(NCc2ccc3c(c2)OCCCO3)n1 | i
COc1ccccc1CNc1ccc2c(c1)ncn2C1CCCCC1 | 33%*
SMILES | ST2 inh
CCOC(=O)C1(CCOc2ccccc2)CCN(S(=O)(=O)c2ccc(C)s2)CC1 | i
CCCOc1cccc(C(=O)Nc2ccccc2Cl)c1 | i
O=C(Nc1nnc(N=Cc2ccc([N+](=O)[O-])s2)s1)c1ccc([N+](=O)[O-])cc1 | i
Cc1ccc(OCC(O)CNC(C)(C)C)cc1C (centres undefined) | i
O=C(NCC1CC(=O)N(C2CC2)C1)c1ccc2oc(Cc3ccc(Cl)cc3)nc2c1 (centres undefined) | i
Cc1cccn2c(=O)c3cc(C(=O)NCc4cccnc4)n(C)c3nc12 | i
O=c1oc(-c2ccccc2)nc2ccc(Cl)cc12 | i
CCC(Nc1nc(COC)nc2c1cnn2C)c1ccnn1C (centres undefined) | i
COC(=O)C1=C(N)OC2=C(C(=O)CC(c3ccccc3)C2)C1c1cccc(Cl)c1 (centres undefined) | i
Fc1ccccc1OCCCOc1ccccc1F | i
Cc1cccc(NS(=O)(=O)c2ccc(F)cc2)c1 | i
O=C(Nc1ccccc1)N1CCN(C/C=C/c2ccccc2)CC1 | i
CCN(CC)c1ncccc1CNC(=O)CN1CC(=O)NC1=O | i
Cn1cc(C=C2C(=O)OC3(CCCCC3)OC2=O)c2ccccc21 | 41%*
CC(C)c1ccc(S(=O)(=O)N=C2C=CC(=O)c3ccccc32)cc1 | 45%*
COc1cc(-c2ncnn2-c2ccc(F)c([N+](=O)[O-])c2)ccc1OCc1ccccc1 | i
CC1=C(C(=O)Nc2ccc(Cl)cc2)C(c2ccc([N+](=O)[O-])cc2)n2ncnc2N1 (centres undefined) | i
CCC(=O)NC(C)c1nc2ccccc2n1CC(C)C (centres undefined) | i
O=C(c1cccc(-c2cn[nH]c2)c1)N1CCOC(CCCc2ccccc2)C1 (centres undefined) | i
CCOc1ccc(NCC(=O)c2ccc(Br)cc2)cc1 | i
Cc1nnc(N2C(=O)C(=O)C(=C(O)c3ccc(F)cc3)C2c2ccc(Cl)c(Cl)c2)s1 (centres undefined) | i
